GLP-1R inv ag: GLP-1 receptor (human) inverse agonism | Potency, µM (highest dose often 38.3 µM), for the others: top-dose activity change, negative = inhibition, hits mostly inhibitors | AID 624417 | P43220 | HEK293 GLP-1R CRE-luciferase, luminescence, 24 h; GLP-1R form is constitutively active | actives 1.6% (n = 410,000); also: potency is read from the fitted curve at half-maximal effect; % is scaled to controls: 0 for no effect and ±100 for the full control effect; nearly all actives have a fitted effect of over 55% in size
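HEK293 cells stably co-expressing a cAMP-responsive luciferase reporter and constitutively active GLP-1R were seeded, incubated 12 h, then exposed to compounds for 24 h at 37 C. Luminescence was read 12 min after detection reagent; inverse agonists lower signal.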
D3 antag: blocks the human D3 dopamine receptor; D3R cells, DiscoveRx beta-arrestin luminescence, antagonist mode; active compounds read low; max response, negative = inhibition, %; actives 2.5% (n = 360,000); AID 652054; in the data active = max response below about -50%; inconclusive = no clear call, values can overlap the other calls; also: % is scaled to controls: 0 for no effect and ±100 for the full control effect
Target sequence (P35462 whole entry, looked up): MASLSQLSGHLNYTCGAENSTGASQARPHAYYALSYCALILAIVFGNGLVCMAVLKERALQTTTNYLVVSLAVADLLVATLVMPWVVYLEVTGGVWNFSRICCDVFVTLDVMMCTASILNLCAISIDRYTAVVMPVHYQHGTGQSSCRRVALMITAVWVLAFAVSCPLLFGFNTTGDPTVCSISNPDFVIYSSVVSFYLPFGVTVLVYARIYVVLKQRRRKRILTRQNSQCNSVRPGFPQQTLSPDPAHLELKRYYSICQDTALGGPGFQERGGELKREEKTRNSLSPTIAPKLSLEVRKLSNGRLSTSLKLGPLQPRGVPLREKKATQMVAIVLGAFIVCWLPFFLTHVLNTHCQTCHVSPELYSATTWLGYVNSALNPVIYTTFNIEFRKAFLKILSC
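Cells expressing the human receptor were seeded at 1500 cells/well, incubated overnight at 37 degrees C in 5% CO2, then exposed to library compounds with dopamine controls for 90 minutes at 37 degrees C before luminescent detection.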
DRD3 agonist: agonists of human D3 dopamine receptor | AID 652048 | P35462 | max activation, % | D3R DiscoveRx beta-arrestin cells, luminescence, 90 min | actives 0.58% (n = 410,000); in the data active = max activation above about 30%; also: 0% is about no effect
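Agonist-mode cell screen: cells plated at 1500/well and incubated overnight at 37 °C, then exposed to library compounds for 90 min at 37 °C. Detection reagent was added for 30–60 min at room temperature, and luminescence was read.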
GLP-1R agonist: GLP-1 receptor (human) agonism; P43220; HEK293 GLP-1R CRE-luciferase, luminescence, 4-6 h; cells express a hypersensitive GLP-1R form; Potency, µM (titrated, usually from 45.6 µM), without a hit: at the highest dose activation, hits mostly activators; actives 0.007% (n = 380,000); AID 624172; also: potency is read from the fitted curve at half-maximal effect; % of control where 0% means no effect
An asterisk follows results filed as active; ? = inconclusive; · = no result shown; [ ] = dose if it differs, or a comment. Sampled rows, rich in hits. Any-hit rate of the full collection: about 4.3%. Unless noted, calls follow the shape of the dose curve; as a rule, active = well fitted curve in the direction sought with a large enough effect; inconclusive = small, poorly fitted or top-dose-only effect, or another doubt; inactive = no such curve, though single readings can be large; an effect the other way counts as inactive or inconclusive.

SMILES | GLP-1R inv ag | D3 antag | DRD3 agonist | GLP-1R agonist
CCOC(=O)N1CCN(C(=O)c2ccc3c(c2)N(C)C(=O)/C(=C\c2ccc(OCC)c(OC)c2)S3)CC1 | -7% | 63 | 46* | 15%
O=[N+]([O-])c1ccc(OCC(O)CNCCNc2nccc(C(F)(F)F)n2)cc1 (stereo not given) | ? | -84* | -15 | -1%
CCOC(=O)C(=C1Nc2ccccc2N1)n1c(-c2ccco2)nc2ccccc21 | 8% | -54* | -10 | -1%
CC1CCCN(S(=O)(=O)c2cc(C(=O)NCc3ccccc3Cl)n(C)c2)C1 (stereo not given) | ? | · | 3 | 2%
C=CC[C@@H](CC(=O)N(CCO)Cc1ccccc1)C(=O)N[C@H](COC(=O)[C@@H](CC=C)Cc1ccc(F)cc1)C(C)(C)C | ? | -4 | -21 | 1%
Cc1ccsc1/C=N/NC(=O)c1nnn(-c2nonc2N)c1CN(C)c1ccccc1 | 11µM* | 1 | 0 | 1%
COc1cc(O)c(C(CCN2CCCC(C)C2)c2ccc(N(C)C)cc2)c(OC)c1 (stereo not given) | ? | -30 | -25 | -1%
COc1ccc(C(=O)N2CCN(Cc3ccc4c(c3)OCO4)CC2)cc1OC | -5% | -6 | -10 | 7%
CCc1ccc(CNC(=O)c2c3c(nc4ccccc24)C(=O)N(C2CCCCC2)C3)cc1 | ? | · | 1 | ·
COc1cccc(/C=N/n2c(N)nc3ccccc32)c1OC | 85% | 38 | 30* | 17%
CC1CCCCN1CCCNC(=O)c1[nH]c2ccccc2c1Sc1ccc(Cl)cc1 (stereo not given) | ? | · | 0 | ·
Cc1c(C(=O)N2CCC(Cc3ccccc3)CC2)cccc1[N+](=O)[O-] | -14%[7.66 µM] | 3 | 2 | 4%
COc1cccc(NC(=O)CN(C)C(=O)c2ccc(Cl)c(S(=O)(=O)N3CCCCCC3)c2)c1 | 8.9µM* | -7 | -15 | 16%
CCn1c(=O)cc(SCC(=O)NCCCN2CCN(c3ccccc3F)CC2)c2ccccc21 | -19% | -82* | -33 | 24%
O=C(NCc1ccccc1)NC1CC2CCC(C1)N2Cc1ccco1 (stereo not given) | -6% | -12 | -4 | -7%
Cc1cccn2c(=O)c3cc(C(=O)NC(C)(C)C)n(C)c3nc12 | 12% | · | 12 | ·
Cc1ccc(-n2ncc(C(=O)NCCCN3CCN(C)CC3)c2C2CCN(C(=O)OC(C)(C)C)CC2)cc1 | 7% | · | 2 | ·
O=C1CCN(CC2CCCCC2)C=C1C(=O)c1ccccc1 | 11% | 9 | -23 | 8%
CCn1c(SCC(=O)NNC(=O)Cc2ccccc2)nnc1-c1ccccc1 | -9% | -51* | -10 | -5%
Clc1ccc2c(SCC3CO3)c3ccccc3nc2c1 (stereo not given) | ? | -91* | -30 | -35%
COc1ccc2ccccc2c1CN1CCCC(CO)C1 (stereo not given) | -9% | -9 | -4 | -6%
COc1cc(S(=O)(=O)NCCc2c(C)[nH]c3ccccc23)c(C)cc1C | ? | · | 7 | -1%
CC(=NNc1ccc2ccccc2n1)c1ccccc1O | 2.8µM* | -13 | 8 | -21%
COc1cccc(Nc2nc3ccccc3nc2NS(=O)(=O)c2cccs2)c1 | 0% | -23 | -6 | 3%
CCCOc1cccc(C(=O)Nc2cccc(-c3nc4ncccc4o3)c2C)c1 | 13% | · | 5 | -1%
Cc1ccc2oc(=O)n(CCCOc3ccc(Cl)cc3)c2c1 | ? | · | -20 | ·
CCOc1ccc(NC(=O)Cn2ccn(-c3ccc(F)c(F)c3)c(=O)c2=O)cc1 | 6% | · | -14 | ·
CCN(CC)CCNC(=O)c1cc2cc(Br)ccc2s1 | 3.2µM* | ? | -20 | -3%
CCc1nc(SCC(=O)c2c[nH]c3ccccc23)n[nH]1 | 8% | -5 | 3 | 0%
COc1ccccc1NC(=S)NC1CCCCC1 | -19% | 28 | 2 | 0%

High-throughput results deposited in PubChem BioAssay by National Center for Advancing Translational Sciences (NCATS).
